Source: PubChem
Rows were chosen to be rich in hits. Some 12% of all compounds tested hit in one or more screens of this group.
BAZ2B inh: qHTS Assay for Inhibitors of BAZ2B; AID 504333, 2011; hit rate 4.4% among 360,000; AlphaScreen BAZ2B-H3K14Ac peptide displacement; Potency, µM (top dose mostly 114 µM), hits mostly inhibitors; Bromodomain adjacent to zinc finger domain protein 2B (Homo sapiens), Q9UIF8; further: nearly all actives have a fitted effect of over 60% in size
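AlphaScreen displacement of biotin-H3(5-23)K14Ac peptide (50 nM final) from BAZ2B (50 nM final) in PBS pH 7.4, 0.01% Tween-20; complex preformed 30 min RT, then compounds (top 110 uM) 30 min RT, beads 20 min dark.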
L3MBTL1 block: qHTS Assay for the Inhibitors of L3MBTL1; Lethal(3)malignant brain tumor-like protein 1 (Homo sapiens), Q9Y468; AlphaScreen L3MBTL1–H3K9me1 peptide binding; Potency, µM (top dose mostly 57.1 µM), most hits filed as inhibitors; hit rate 0.66% among 230,000; further: nearly all actives have a fitted effect of over 60% in size
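First, the protein-peptide complex forms for 30 min at room temperature (L3MBTL1 50 nM, biotinylated H3K9me1 peptide 75 nM). Next, compounds are pin-transferred and incubated 30 min. Finally, AlphaScreen beads are added and read after 30 min.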
HP1b binding inh: HTS for Inhibitors of HP1-beta Chromodomain Interactions with Methylated Histone Tails; AlphaScreen HP1-beta / biotin-H3K9me3 peptide binding; Chromobox protein homolog 1 (Homo sapiens), P83916; hit rate 0.56% among 390,000; Potency, µM (highest dose often 114 µM), most hits filed as inhibitors; AID 540317, 2011; further: nearly all actives have a fitted effect of over 70% in size
Target sequence (P83916 whole entry, looked up): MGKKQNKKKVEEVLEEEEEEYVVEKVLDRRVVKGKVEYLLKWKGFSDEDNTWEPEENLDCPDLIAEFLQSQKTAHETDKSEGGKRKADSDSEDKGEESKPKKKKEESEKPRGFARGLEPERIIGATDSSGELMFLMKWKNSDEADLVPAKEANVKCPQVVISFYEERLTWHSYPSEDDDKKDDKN
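HP1-beta protein (50 nM final) preincubated 30 min at room temperature with biotinylated H3(1-18)K9me3 peptide (50 nM) in PBS pH 7.4, 0.01% Tween-20, then compound added for 30 min. AlphaScreen streptavidin donor/nickel chelate acceptor beads (10 ug/mL final), 30 min dark, luminescence read.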
JMJD2A Tudor: qHTS Assay for Inhibitors of JMJD2A-Tudor Domain; Lysine-specific demethylase 4A (Homo sapiens), O75164; AlphaScreen JMJD2A-Tudor / H3K4me3 peptide binding; Potency, µM (titrated, usually from 114 µM), most hits filed as inhibitors; hit rate 4.4% among 390,000; further: nearly all actives have a fitted effect of over 50% in size
Sfp PPTase inh: qHTS Assay for Inhibitors of Bacillus subtilis Sfp phosphopantetheinyl transferase (PPTase); Biochemical Sfp PPTase activity, qHTS; hit rate 3.5% among 310,000; Potency, µM, usual class: inhibitors; 4'-phosphopantetheinyl transferase ffp (Bacillus subtilis), Q9F4F7;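 further: the enzyme is Sfp with the accession as filed and its product quenches rhodamine fluorescence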
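Fluorescence-quenching assay with 15 nM Sfp, 5 uM rhodamine-CoA and 12.5 uM BHQ-2-labelled ybbR peptide in pH 7.6 Hepes/MgCl2 buffer. Enzyme was pre-incubated with compound for 15 min at room temperature. Rate was taken from the 30-min fluorescence change (525/598 nm).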
G9a inh: qHTS Assay for Inhibitors of Histone Lysine Methyltransferase G9a; G9a H3K9 monomethylation, AlphaScreen, 2 h; Potency, µM (titrated, usually from 102 µM), usual class: inhibitors; hit rate 8.8% among 350,000; AID 504332, 2011; further: nearly all actives have a fitted effect of over 75% in size
Target sequence (Q96KQ7 913-1193 limits assumed): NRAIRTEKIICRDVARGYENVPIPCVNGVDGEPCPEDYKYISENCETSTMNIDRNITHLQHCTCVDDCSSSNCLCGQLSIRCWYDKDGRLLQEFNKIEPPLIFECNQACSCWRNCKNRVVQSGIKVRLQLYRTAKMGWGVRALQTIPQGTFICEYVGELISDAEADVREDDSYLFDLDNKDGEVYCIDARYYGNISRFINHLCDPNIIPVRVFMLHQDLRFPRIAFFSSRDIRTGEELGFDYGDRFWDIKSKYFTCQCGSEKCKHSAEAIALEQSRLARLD
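Using a bead-based AlphaScreen, monomethylated H3K9 product from 2 h room-temperature reactions (G9a 20 nM, peptide 500 nM, SAM 20 uM) was detected with 0.5 ug/mL rabbit anti-H3K9me1 antibody.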
Numbers stand for hits; - = inactive; ? = inconclusive; . = no result given; [ ] = dose if it differs, or a comment. The call rests on the fitted dose curve; in most records, active means well fitted curve in the direction sought with a large enough effect; inconclusive means small, poorly fitted or top-dose-only effect, or another doubt; inactive means no such curve, though single readings can be large; an effect the other way counts as inactive or inconclusive.

SMILES | BAZ2B inh | L3MBTL1 block | HP1b binding inh | JMJD2A Tudor | Sfp PPTase inh | G9a inh
CCc1c(C)sc2c1CCN(Cc1ccccc1)C2c1ccccc1 (stereo unspecified) | - | . | - | - | . | -[12.7 µM]
COc1ccc(NC(=O)CC(C(=O)O)C(C)c2ccccc2)cc1 (stereo unspecified) | - | - | - | - | - | -
CC(=O)Nc1nc(-c2ccccc2)cc(-c2ccco2)c1C#N | - | - | - | - | . | -[2.33 µM]
COc1cc(OC)c(NS(=O)(=O)c2ccc3c(c2)NC(=O)CO3)cc1Cl | - | . | - | 15.8µM | - | -
CCOC(=O)[C@H](C)N1[C@H](C)[C@H](c2ccccc2)Oc2ccc(Cl)cc2S1(=O)=O | . | . | - | - | . | .
CC(=O)c1c(N2CCOCC2)nc(=O)n(-c2ccccc2)c1C | - | . | - | - | - | 44.7µM
Cc1ccc(O)c(N=Nc2ccc(S(=O)(=O)N3CCCC3)cc2)c1 | 3.98µM | . | - | ? | - | 8.91µM
CN1C(=O)/C(=C/C=C2\SCCN2C)N(C)C1=S | - | . | ? | - | - | 40µM
COc1ccc(NC(=O)c2c(NCc3ccc(OC)c(OC)c3OC)sc3c2CCC3)c(OC)c1 | - | . | - | ? | . | 13µM
O=C(NCc1ccc(Cl)cc1)C(=O)Nc1ccc(Br)cc1 | - | . | - | - | . | -
CC1=C(C(=O)N2CCN(c3cccc(C)c3C)CC2)C2(CCCCC2)OC1=O | 79.4µM | . | - | - | . | -
Cc1cc(/C=C2/C(=O)N(C)C(=S)N2C)c(C)n1C1CC1 | ? | - | - | ? | - | 79µM
COc1ccc(-c2cc(-c3cccs3)c(C#N)c(SCC(=O)NCc3ccccc3)n2)cc1 | - | - | - | - | - | -
COc1ccc(N=c2nc(-c3ccccc3)n(-c3ccc(C)cc3)s2)cc1 | . | . | - | - | . | .
O=C(c1cc2ncccn2n1)N1CCc2c([nH]c3ccccc23)C1c1ccccc1F (stereo unspecified) | - | - | - | ? | - | -
CC(C)(O)C(=O)NNC(=S)Nc1ccc(F)c(Cl)c1 | - | - | - | - | - | 45µM
COc1cccc(-n2sc3c(c2=S)-c2cc(OC)ccc2NC3(C)C)c1 | 10µM | ? | 5.6µM | 11µM | - | ?
Cc1nc(NCc2ccccc2)c2nc(-c3ccccc3)n(CCN3CCCC3)c2n1 | . | . | . | . | - | .
Cc1ccc(OCCN(C)C(=O)CC2C(=O)NCCN2CC(C)(C)C)cc1 (stereo unspecified) | - | - | - | - | - | 50µM
Cc1nc(NC(=O)C23CC4CC(CC(C4)C2)C3)sc1Cc1ccc2c(c1)OCO2 | - | - | - | ? | - | 35µM
CC(=O)c1ccc2cccc3c2c1N=CN3C | - | - | - | - | ? | 45µM
S=c1[nH]nc(COc2ccc(Cl)cc2)n1-c1ccccc1 | - | -[2.29 µM] | - | - | - | -[0.501 µM]
CSc1nc2sc3c(c2c(=O)n1C)CCC3 | - | . | - | - | - | .
COCCn1c(-c2cccs2)csc1=Nc1cccnc1 | 45µM | . | - | ? | ? | ?
O=C(Nc1nn[nH]n1)c1ccc(S(=O)(=O)N2CCCCC2)cc1 | 71µM | - | - | ? | - | 50µM
SMILES | BAZ2B inh | L3MBTL1 block | HP1b binding inh | JMJD2A Tudor | Sfp PPTase inh | G9a inh
O=C(/C=C/c1ccc(O)c(O)c1)c1ccc(S(=O)(=O)N2CCCCCC2)cc1 | 35.5µM | ? | 39.8µM | ? | - | 5.01µM
Cc1ccc(CNC(=O)C2CCCN(S(=O)(=O)c3ccc(-n4cnnn4)cc3)C2)cc1 (stereo unspecified) | - | . | - | - | - | -
COc1ccccc1NS(=O)(=O)c1cccc2nsnc12 | - | - | - | - | - | .
COc1ccc(NC(=S)NNC(=O)c2ccc(S(=O)(=O)N3CCOCC3)cc2)cc1 | - | - | - | - | - | 39.8µM
Nc1ccc(N=Nc2ccccc2)c2ccccc12 | 11.2µM | 31.6µM | - | 35.5µM | - | 10µM
CN1\C(=C/C=C/C=C/C=[N+](C)C)C(C)(C)c2ccccc21 | 11µM | ? | ? | 50µM | 56µM | 11µM
O=[N+]([O-])c1ccc(N/N=C/c2cccc(O)c2O)cc1 | ? | -[2.29 µM] | - | ? | - | -[0.501 µM]
O=S(=O)(/N=C(\Sc1ccc(Cl)cc1)c1ccccc1)c1ccccc1 | - | - | - | - | 56µM | -[12.7 µM]
O=S(=O)(Nc1nc2ccccc2nc1Nc1ccc2c(c1)OCCO2)c1cccs1 | 50µM | - | - | ? | - | ?
CCOC1=C/C(=C/c2c(N)n3nc(S(=O)(=O)CC)sc3nc2=O)C=CC1=O | - | - | - | - | - | 35µM
Cc1cccc(-c2noc(CCCC(=O)NC3CCCCC3)n2)c1 | - | . | - | - | - | -
CCOc1ccc(N=Cc2c(O)cc(C)oc2=O)cc1 | - | - | - | - | - | -
Oc1ccc2ccccc2c1/C=N/Nc1ccccc1 | - | ? | - | 50µM | - | 7.1µM
COC(=O)C1=C(C(=O)OC)C2(OC1c1ccccc1C)C(=O)c1ccccc1C2=O (stereo unspecified) | - | ? | - | - | - | 14.1µM
Cc1ccccc1C(=O)NCCCn1ccnc1 | - | . | - | - | - | -
CC(=O)C1=C(O)C(=O)N(c2ccc(S(N)(=O)=O)cc2)C1c1ccc([N+](=O)[O-])cc1 (stereo unspecified) | ? | - | - | - | - | -[0.501 µM]
Cc1ccc(C(=O)Nc2ccccc2C(=O)O)cc1S(=O)(=O)N1CCCCCC1 | - | . | - | - | . | -
CCc1ccc(NC(=O)Cn2cc(S(=O)(=O)N3CCCC3)c(S(=O)(=O)N3CCCC3)c2)cc1 | - | . | - | - | . | -
CN(C(=O)CC1C(=O)NCCN1Cc1c(F)cccc1Cl)C1CCOCC1 (stereo unspecified) | - | . | - | - | - | 44.7µM
Cc1cc(N2CCN(C)CC2)nc2ccc(NC(=S)NCc3cccs3)cc12 | - | . | - | - | - | 40µM
CC(=O)Nc1ccc(/C(C)=N/NC(=O)c2ccc(F)cc2)cc1 | - | - | - | 89µM | - | -
CS(=O)(=O)c1ccc(C(=O)N2CC(=O)Nc3ccccc32)cc1 | - | . | - | - | - | 50µM
CC(NC(=O)C(=O)Nc1c2c(nn1-c1ccc(F)cc1)CSC2)c1ccccc1 (stereo unspecified) | - | . | - | - | . | -
O=S(=O)(c1ccc(NC(=S)Nc2ccccc2)cc1)N1CCOCC1 | - | - | - | - | - | 79.4µM
O=C(C1CCN(CCCc2ccccc2)CC1)N1CCCCC1 | ? | . | ? | 0.89µM | - | 20µM
CC(=O)NCc1ccc(C(=O)COC(=O)COc2ccccc2)s1 | - | - | - | - | . | 20µM
CC(C)COC(=O)COc1cc(Cl)c(Cl)cc1Cl | - | - | . | . | . | -[0.501 µM]
COc1ccc2oc(C(=O)Nc3nc(-c4ccccn4)cs3)c(C)c2c1 | - | 25.1µM | - | - | . | 50.1µM
